This is an account of results in the supplement of paper PMC6897291.

Structures are written as SMILES.

The subject of this assay is U-2932. Nature of the assay: growth inhibition by drug alone (1 - RLU/untreated control) (fraction); higher = stronger inhibition. Particulars: 177Lu-lilotomab satetraxetan 0 ug/ml. As for the experimental part: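 U-2932 ABC-DLBCL cells were pretreated or not for 18 h with 1 ug/ml 177Lu-lilotomab satetraxetan (600 MBq/mg), washed and seeded (3000 cells/well) on 384-well plates pre-printed with the Selleck Cambridge Cancer Compound library. Viability was read by RealTime-Glo luminescence on days 3-6 after seeding. Effect = 1 - RLU/mean RLU of the 48 untreated no-drug control wells per plate; Bliss score = (M-E)/(1-Fa), with E the expected Bliss-additive effect.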

As to `CC(=O)Nc1ccc(OC[C@](C)(O)C(=O)Nc2ccc([N+](=O)[O-])c(C(F)(F)F)c2)cc1` [Andarine (GTX-007)], the “growth inhibition by drug alone” value is, setting by setting: (10 nM, time (day): 3) 0.0764; (10 nM, time (day): 4) 0.0433; (10 nM, time (day): 5) -0.0579; (10 nM, time (day): 6) -0.0688; (1000 nM, time (day): 3) 0.0614; (1000 nM, time (day): 4) 0.0399. Moreover, the “growth inhibition by drug alone” value runs as follows: (1000 nM, time (day): 5) -0.0394; (1000 nM, time (day): 6) 0.0038.
For the compound `CC1=C2C[C@H]3[C@@H](CC=C4C[C@@H](O)CC[C@@]43C)[C@@H]2CC[C@]12O[C@@H]1C[C@H](C)CN[C@H]1[C@H]2C` [Cyclopamine], the “growth inhibition by drug alone” value is, setting by setting: (10 nM, time (day): 3) 0.097; (10 nM, time (day): 4) 0.0521; (10 nM, time (day): 5) -0.0277; (10 nM, time (day): 6) -0.0904; (1000 nM, time (day): 3) 0.00899; (1000 nM, time (day): 4) 0.035. Besides, the “growth inhibition by drug alone” value by setting is: (1000 nM, time (day): 5) -0.037; (1000 nM, time (day): 6) -0.267.
Turning to `CCC1(c2ccc(N)cc2)CCC(=O)NC1=O` (stereo not given) [Aminoglutethimide (Cytadren)], the “growth inhibition by drug alone” value is 0.0306 (10 nM, time (day): 3); -0.0299 (10 nM, time (day): 4); -0.152 (10 nM, time (day): 5); -0.107 (10 nM, time (day): 6); -0.0187 (1000 nM, time (day): 3); -0.0577 (1000 nM, time (day): 4). Also, the “growth inhibition by drug alone” value was -0.161 (1000 nM, time (day): 5) and -0.122 (1000 nM, time (day): 6).
For the compound `CC[C@@H](C(=O)[C@@H](C)[C@@H](O)[C@H](C)[C@@H]1O[C@@H]([C@@H](CC)C(=O)O)CC[C@@H]1C)[C@H]1O[C@]2(C=C[C@@H](O)[C@]3(CC[C@@](C)([C@H]4CC[C@](O)(CC)[C@H](C)O4)O3)O2)[C@H](C)C[C@@H]1C` [Salinomycin (Procoxacin)], the “growth inhibition by drug alone” value is 0.136 (10 nM, time (day): 3); 0.115 (10 nM, time (day): 4); 0.00536 (10 nM, time (day): 5); -0.0492 (10 nM, time (day): 6); 0.311 (1000 nM, time (day): 3); 0.423 (1000 nM, time (day): 4). For the same compound, the “growth inhibition by drug alone” value by setting is: (1000 nM, time (day): 5) 0.542; (1000 nM, time (day): 6) 0.721.
For the compound `O=P1(N(CCCl)CCCl)NCCCO1` (stereo not given) [Cyclophosphamide monohydrate], the “growth inhibition by drug alone” value reads like this: (10 nM, time (day): 3) -0.0368; (10 nM, time (day): 4) -0.0191; (10 nM, time (day): 5) -0.0185; (10 nM, time (day): 6) 0.00793; (1000 nM, time (day): 3) -0.0419; (1000 nM, time (day): 4) -0.0135. Besides, the “growth inhibition by drug alone” value reads like this: (1000 nM, time (day): 5) -0.0461; (1000 nM, time (day): 6) -0.0745.
